Bioassay records: PubChem BioAssay, National Center for Advancing Translational Sciences (NCATS)
PI5P4K alpha inh = inhibitors of human PI5P4K alpha; hit rate 1.2% among 330,000; P48426; AID 652105; PI5P4Kalpha enzyme, ADP-Glo luminescence, 60 min; stronger effect = lower value; max response, %; active means max response of -50% or lower; inconclusive means between -30% and -50%; inactive means -30% or higher; further: value at the top dose of about 77 µM; on the % scale 0 is the no-effect control and ±100 the full control effect
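Controls without substrate or without enzyme flank wells where PI5P4Kalpha converts substrate using 5 microM ATP (final). Incubation lasts 60 minutes at room temperature; ADP formed is read by ADP-Glo luminescence.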
JMJD2A Tudor = JMJD2A Tudor domain (human) inhibition; hit rate 4.4% among 390,000; O75164; Potency, µM (top dose mostly 114 µM), for inactives: top-dose activity change, negative = inhibition, most hits filed as inhibitors; AID 504339; AlphaScreen JMJD2A-Tudor / H3K4me3 peptide binding; further: potency means the concentration at half of the fitted maximal effect; on the % scale 0 is the no-effect control and ±100 the full control effect; nearly all actives have a fitted effect of over 50% in size
KDM4E inh = blocks human JMJD2E demethylase activity | Potency, µM (series often up to 57.1 µM), for the others: at the top dose activity change, negative = inhibition, hits mostly inhibitors | AID 2147 | hit rate 1.6% among 230,000 | B2RXH2 | JMJD2E catalytic domain, FDH-coupled NADH fluorescence (FDH is formaldehyde dehydrogenase); active means well fitted inhibition curve with a large enough effect, not every such curve was filed as active; inconclusive means small, poorly fitted or top-dose-only effect, or another doubt; inactive means no such curve, though single readings can be large or run the other way;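 further: potency means the concentration at half of the fitted maximal effect; 0% = wells with enzyme and -100% = buffer wells without enzyme; nearly all actives have a fitted effect of over 50% in size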
BAZ2B inh = blocks human BAZ2B | Q9UIF8 | AlphaScreen BAZ2B-H3K14Ac peptide displacement | Potency, µM (highest dose often 114 µM), for the others: at the highest dose activity change, negative = inhibition, hits mostly inhibitors | hit rate 4.4% among 360,000 | AID 504333; further: potency means the concentration at half of the fitted maximal effect; on the % scale 0 is the no-effect control and ±100 the full control effect; nearly all actives have a fitted effect of over 60% in size
Target sequence (Q9UIF8 whole entry, looked up): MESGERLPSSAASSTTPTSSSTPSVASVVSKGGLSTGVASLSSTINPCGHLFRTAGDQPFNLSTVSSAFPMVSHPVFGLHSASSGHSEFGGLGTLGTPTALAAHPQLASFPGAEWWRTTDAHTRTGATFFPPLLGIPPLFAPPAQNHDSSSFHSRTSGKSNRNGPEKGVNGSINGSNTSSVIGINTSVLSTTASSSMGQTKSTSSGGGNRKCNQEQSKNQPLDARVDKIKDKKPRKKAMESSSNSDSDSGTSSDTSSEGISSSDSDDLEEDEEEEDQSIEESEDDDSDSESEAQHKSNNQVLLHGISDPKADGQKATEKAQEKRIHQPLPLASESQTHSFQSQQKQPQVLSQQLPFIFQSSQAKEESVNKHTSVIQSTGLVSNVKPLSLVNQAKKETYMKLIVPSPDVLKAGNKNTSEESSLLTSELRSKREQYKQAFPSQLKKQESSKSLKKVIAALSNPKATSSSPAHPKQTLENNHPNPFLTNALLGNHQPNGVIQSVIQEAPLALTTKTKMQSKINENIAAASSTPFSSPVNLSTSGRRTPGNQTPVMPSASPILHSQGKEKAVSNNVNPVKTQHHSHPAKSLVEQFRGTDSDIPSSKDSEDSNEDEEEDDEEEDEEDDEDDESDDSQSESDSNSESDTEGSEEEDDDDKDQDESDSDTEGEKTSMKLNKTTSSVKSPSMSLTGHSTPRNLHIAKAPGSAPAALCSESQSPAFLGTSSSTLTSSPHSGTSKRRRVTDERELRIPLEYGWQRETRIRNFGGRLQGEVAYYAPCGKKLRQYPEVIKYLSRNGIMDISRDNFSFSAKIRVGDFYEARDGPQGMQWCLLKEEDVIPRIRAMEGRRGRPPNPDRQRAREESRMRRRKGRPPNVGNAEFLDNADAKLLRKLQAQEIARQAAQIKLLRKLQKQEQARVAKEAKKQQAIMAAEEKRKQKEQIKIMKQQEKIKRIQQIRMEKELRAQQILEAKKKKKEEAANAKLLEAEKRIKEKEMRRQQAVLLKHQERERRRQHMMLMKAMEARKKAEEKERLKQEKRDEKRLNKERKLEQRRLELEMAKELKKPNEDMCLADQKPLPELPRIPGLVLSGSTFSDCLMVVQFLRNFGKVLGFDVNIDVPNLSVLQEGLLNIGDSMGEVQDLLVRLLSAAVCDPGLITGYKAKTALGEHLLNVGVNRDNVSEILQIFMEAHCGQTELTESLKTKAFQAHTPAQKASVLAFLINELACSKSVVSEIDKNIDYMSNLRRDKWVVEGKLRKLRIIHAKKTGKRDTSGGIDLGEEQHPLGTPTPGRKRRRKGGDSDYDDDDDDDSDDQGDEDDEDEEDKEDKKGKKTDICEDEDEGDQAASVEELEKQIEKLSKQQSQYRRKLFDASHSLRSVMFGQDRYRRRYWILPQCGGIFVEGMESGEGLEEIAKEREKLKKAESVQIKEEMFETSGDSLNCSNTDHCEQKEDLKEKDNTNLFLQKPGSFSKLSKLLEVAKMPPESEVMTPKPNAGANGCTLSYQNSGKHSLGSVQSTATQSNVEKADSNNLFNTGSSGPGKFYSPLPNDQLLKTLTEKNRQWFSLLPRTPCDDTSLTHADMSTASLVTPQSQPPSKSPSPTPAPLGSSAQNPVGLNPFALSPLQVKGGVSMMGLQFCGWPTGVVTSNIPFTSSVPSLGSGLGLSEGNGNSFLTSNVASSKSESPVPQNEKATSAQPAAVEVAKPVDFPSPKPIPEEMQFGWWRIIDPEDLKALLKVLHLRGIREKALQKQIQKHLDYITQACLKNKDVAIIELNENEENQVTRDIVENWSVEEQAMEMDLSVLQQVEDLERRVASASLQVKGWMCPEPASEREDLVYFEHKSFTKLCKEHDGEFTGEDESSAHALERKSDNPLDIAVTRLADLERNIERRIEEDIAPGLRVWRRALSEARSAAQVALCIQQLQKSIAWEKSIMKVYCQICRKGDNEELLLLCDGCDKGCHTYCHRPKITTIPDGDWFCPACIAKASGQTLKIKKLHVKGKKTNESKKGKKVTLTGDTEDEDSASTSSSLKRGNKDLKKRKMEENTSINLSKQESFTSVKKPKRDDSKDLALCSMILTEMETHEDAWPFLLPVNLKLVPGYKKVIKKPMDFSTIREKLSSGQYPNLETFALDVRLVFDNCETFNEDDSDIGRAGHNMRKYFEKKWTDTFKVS
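Complex of BAZ2B and biotin-H3K14Ac (50 nM apiece) forms over 30 min at RT, then faces library compounds up to 110 uM for another 30 min; AlphaScreen beads added, 20 min dark incubation, luminescence read.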
L3MBTL1 inh-1 = inhibitors of human L3MBTL1; Q9Y468; AlphaScreen L3MBTL1–H3K9me1 peptide binding; Potency, µM (doses to about 57.1 µM), without a hit: top-dose activity, negative = inhibition, usual class: inhibitors; hit rate 0.66% among 230,000; AID 485360; further: potency means the concentration at half of the fitted maximal effect; on the % scale 0 is the no-effect control and ±100 the full control effect; nearly all actives have a fitted effect of over 60% in size
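L3MBTL1 (50 nM) pre-complexed 30 min with biotinylated H3(1-15)K9me1 peptide (75 nM), then compounds added for 30 min at room temperature; AlphaScreen streptavidin donor/nickel chelate acceptor beads (10 ug/mL final) read after 30 min dark incubation.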
HP1b binding inh = blocks HP1-beta chromodomain binding to methylated histone tails; P83916; AlphaScreen HP1-beta / biotin-H3K9me3 peptide binding; Potency, µM (highest dose often 114 µM), inactives show top-dose activity change, negative = inhibition, actives largely listed as inhibitors; hit rate 0.56% among 390,000; AID 540317; further: potency means the concentration at half of the fitted maximal effect; nearly all actives have a fitted effect of over 70% in size
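AlphaScreen: HP1-beta (50 nM) preformed 30 min with biotin-H3(1-18)K9me3 peptide (50 nM) in PBS pH 7.4, 0.01% Tween-20. Compound added for 30 min at RT, then streptavidin donor/nickel chelate acceptor beads (10 ug/mL) for 30 min.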
L3MBTL1 inh-2 = validation of human L3MBTL1 methyl-lysine binding inhibitors; shares compounds with L3MBTL1 inh-1; L3MBTL1 methyl-lysine binding inhibition, biochemical qHTS; AID 540279; Potency, µM, usual class: inhibitors; hit rate 91% among 500; further: potency means the concentration at half of the fitted maximal effect; nearly all actives have a fitted effect of over 70% in size
L3MBTL1 ctr = interferes with AlphaScreen signal in L3MBTL1 counterscreen; shares compounds with L3MBTL1 inh-1; AlphaScreen counterscreen, signal inhibition; Potency, µM (highest dose often 57.1 µM), inactives show top-dose activity change, negative = inhibition, most hits filed as inhibitors; 500 tested, under 10 active; further: potency means the concentration at half of the fitted maximal effect; 0% is about no effect
ME-1 growth = reduces ME-1 leukemia cell proliferation. ME-1 cell proliferation, ATP luminescence, 48 h. hit rate 20% among 140. Potency, µM (top dose mostly 56.1 µM), without a hit: at the top dose activity change, negative = inhibition, most hits filed as inhibitors. shares compounds with BAZ2B inh
ADP-Glo interf = counter-screen for PI5P4K inhibitors: ADP-Glo detection interference, no enzyme; Potency, µM (doses to about 76.9 µM), without a hit: at the highest dose activity change, negative = inhibition, usual class: inhibitors; 1,100 tested, under 10 active; AID 743285; ADP-Glo detection counter-screen, luciferase luminescence, no enzyme; shares compounds with PI5P4K alpha inh
Starred values were filed as active, the others as inactive; [ ] = remark or other dose. Compounds with a hit are over-represented: about 5.7% of the library has one in this group of screens. Unless noted, the call rests on the fitted dose curve; in most records, active means well fitted curve in the direction sought with a large enough effect; inconclusive means small, poorly fitted or top-dose-only effect, or another doubt; inactive means no such curve, though single readings can be large; an effect the other way counts as inactive or inconclusive.

O=C(Nc1nc(-c2ccco2)c(-c2ccco2)s1)c1cnccn1 was read as PI5P4K alpha inh -67.2*, JMJD2A Tudor -33.6%, BAZ2B inh inconclusive, L3MBTL1 inh-1 3.55µM*, HP1b binding inh -0.2%, L3MBTL1 inh-2 2.67*, L3MBTL1 ctr 79.0% and ADP-Glo interf -9.6%.
Screening S=C(NCc1ccco1)N1CCOCC1 returned PI5P4K alpha inh -2.2, JMJD2A Tudor -4.1%, KDM4E inh -1.7%, BAZ2B inh -18.1%, L3MBTL1 inh-1 -3.2%, HP1b binding inh 17.3% and ME-1 growth -10.4%[25.6 µM].
Cc1ccccc1OCCCCCn1ccnc1 was read as JMJD2A Tudor inconclusive, KDM4E inh 15.9%, BAZ2B inh -30.6%, L3MBTL1 inh-1 -2.0% and HP1b binding inh -0.6%.
Screening O=C1OCC2OC(O)C(O)C(O)C2OC(=O)c2cc(O)c(O)c(O)c2-c2c(O)c(O)c3oc(=O)c4c(c(O)c(O)c5oc(=O)c2c3c54)-c2c1cc(O)c(O)c2O (centres undefined) returned KDM4E inh 0.562µM*, BAZ2B inh 0.708µM* and ME-1 growth inconclusive.
`CC(C)(C)c1ccc(OCC(=O)Nc2c(C(=O)c3ccc(F)cc3)oc3ccccc23)cc1` gave JMJD2A Tudor 19.6%, BAZ2B inh 0.0% and HP1b binding inh 55.5%.
CC(C)(C)OC(=O)NCc1nnc(-c2cc3ccccc3[nH]2)o1 was read as JMJD2A Tudor -11.6%.
For O=C(COC(=O)CSc1ccc(F)cc1)NCc1ccco1 the results were PI5P4K alpha inh -3.2, JMJD2A Tudor -25.8%, BAZ2B inh 4.1%, L3MBTL1 inh-1 -7.2% and HP1b binding inh 45.4%.
Screening O=C(Nc1nc(-c2ccco2)c(-c2ccco2)s1)c1ccc(F)cc1F returned PI5P4K alpha inh -64.0*, JMJD2A Tudor inconclusive, BAZ2B inh 39.8µM*, L3MBTL1 inh-1 8.91µM*, HP1b binding inh inconclusive, L3MBTL1 inh-2 5.32*, L3MBTL1 ctr -10.3% and ADP-Glo interf -8.9%.
Cc1sc(NC(=O)c2sc3nc4c(C)cccc4cc3c2N)c(C#N)c1C was read as PI5P4K alpha inh -63.4*, JMJD2A Tudor -31.2%, KDM4E inh inconclusive, BAZ2B inh inconclusive, L3MBTL1 inh-1 17.8µM*, HP1b binding inh 11.1%, L3MBTL1 inh-2 6.7*, L3MBTL1 ctr -2.1% and ADP-Glo interf -5.6%.
CCCCN(C(=O)c1cccc(-n2cccc2)c1)c1c(N)n(CCC)c(=O)[nH]c1=O was read as PI5P4K alpha inh -60.9*, JMJD2A Tudor 14.1µM*, BAZ2B inh 44.7µM*, L3MBTL1 inh-1 14.1µM*, HP1b binding inh 79.4µM*, L3MBTL1 inh-2 9.47*, L3MBTL1 ctr 7.3% and ADP-Glo interf 1.9%.
Screening Cc1nc(N2CCC(C)CC2)c2c(C)c(C(=O)O)sc2n1 returned JMJD2A Tudor -12.9%, KDM4E inh -0.7%, BAZ2B inh 8.0%, L3MBTL1 inh-1 -4.1%, HP1b binding inh 23.7% and ADP-Glo interf -3.5%.
C[C@H]1CN=C(Nc2ccccc2)N1CCCC1CCCCC1 was read as PI5P4K alpha inh -0.3, JMJD2A Tudor -20.7%, BAZ2B inh -0.6%, L3MBTL1 inh-1 14.0%, HP1b binding inh 62.0% and ADP-Glo interf -5.2%.
CCCN(C(=O)c1cccc(-n2cccc2)c1)c1c(N)n(Cc2ccccc2)c(=O)[nH]c1=O was read as PI5P4K alpha inh -88.2*, JMJD2A Tudor 15.8µM*, BAZ2B inh 50.1µM*, L3MBTL1 inh-1 10µM*, HP1b binding inh 44.7µM*, L3MBTL1 inh-2 4.74*, L3MBTL1 ctr 10.4% and ADP-Glo interf -8.2%.
CCOC(=O)c1ccc(NC(=O)CN(c2ccc(C)cc2)S(=O)(=O)c2c(C)noc2C)cc1 was read as JMJD2A Tudor -12.3% and HP1b binding inh 56.5%.
`CCCN(C(=O)c1cc2c(s1)CCC2)c1c(N)n(Cc2ccccc2)c(=O)[nH]c1=O` gave PI5P4K alpha inh -66.4*, JMJD2A Tudor -30.1%, KDM4E inh -24.6%, BAZ2B inh inconclusive, L3MBTL1 inh-1 17.8µM*, HP1b binding inh 30.9%, L3MBTL1 inh-2 5.32*, L3MBTL1 ctr 7.6% and ADP-Glo interf 1.5%.
Screening CCN(CC)S(=O)(=O)c1ccc2c(c1)nc(CN(C)C(=O)Nc1cccc(Cl)c1)n2C returned JMJD2A Tudor -8.9%, BAZ2B inh -20.4% and HP1b binding inh 44.5%.
For CC1=NN(c2ccccc2)C(=O)/C1=C/C=C/c1ccc(N(C)C)cc1 the results were PI5P4K alpha inh -28.7, JMJD2A Tudor 2.51µM*, KDM4E inh -0.6%, BAZ2B inh 2µM*, L3MBTL1 inh-1 inconclusive, HP1b binding inh 2.51µM* and ME-1 growth inconclusive.
Screening Nc1nc(-c2ccccc2)c(N=Nc2cccc3ccccc23)s1 returned PI5P4K alpha inh 36.6, JMJD2A Tudor 11.2µM*, KDM4E inh -9.4%, BAZ2B inh 8.91µM*, L3MBTL1 inh-1 17.8µM*, HP1b binding inh inconclusive and ME-1 growth -10.4%[25.6 µM].
`Nc1nc(-c2ccccc2)c(N=Nc2ccccc2Cl)s1` gave PI5P4K alpha inh 2.8, JMJD2A Tudor 12.6µM*, KDM4E inh -0.1%, BAZ2B inh 10µM*, L3MBTL1 inh-1 28.2µM*, HP1b binding inh 17.8µM* and ME-1 growth -13.9%[25.6 µM].
`O=C(N/N=C/c1cc([N+](=O)[O-])ccc1O)c1cccc2ccccc12` gave BAZ2B inh 2.5%.
